Experimental findings from PubChem BioAssay AID1851 (National Center for Advancing Translational Sciences (NCATS), 2009) are described below.

SMILES strings stand for the structures. Among all 16,000 compounds or so, about 4,000 (25%) were called active. Inconclusive results (about 26%) are left out. These entries were drawn from the full list. Unmarked numbers belong to inactive results. The call rests on the fitted dose curve; in most records, active means well fitted curve in the direction sought with a large enough effect; inconclusive means small, poorly fitted or top-dose-only effect, or effect the other way; inactive means no such curve, though single readings can be large or run the other way. Square brackets hold non-standard residues; d marks the D form. Peptide text beside a SMILES is read from it. * marks the point of attachment. ξ: configuration not given here. Cbz = O=C(OCc1ccccc1)*; ξA = CC(N)C(=O)O
On the % scale 0 is the no-effect control and ±100 the full control effect.

The target in this assay is Cytochrome P450 2C9 (Homo sapiens) (UniProt P11712). Nature of the assay: Cytochrome panel assay with activity outcomes. Particulars: recombinant CYP, pro-luciferin dealkylation, luminescence, p450-cyp2c9; series mostly up to 57.1 µM.
Chain of Cytochrome P450 2C9 (Homo sapiens) (P11712 whole entry, looked up): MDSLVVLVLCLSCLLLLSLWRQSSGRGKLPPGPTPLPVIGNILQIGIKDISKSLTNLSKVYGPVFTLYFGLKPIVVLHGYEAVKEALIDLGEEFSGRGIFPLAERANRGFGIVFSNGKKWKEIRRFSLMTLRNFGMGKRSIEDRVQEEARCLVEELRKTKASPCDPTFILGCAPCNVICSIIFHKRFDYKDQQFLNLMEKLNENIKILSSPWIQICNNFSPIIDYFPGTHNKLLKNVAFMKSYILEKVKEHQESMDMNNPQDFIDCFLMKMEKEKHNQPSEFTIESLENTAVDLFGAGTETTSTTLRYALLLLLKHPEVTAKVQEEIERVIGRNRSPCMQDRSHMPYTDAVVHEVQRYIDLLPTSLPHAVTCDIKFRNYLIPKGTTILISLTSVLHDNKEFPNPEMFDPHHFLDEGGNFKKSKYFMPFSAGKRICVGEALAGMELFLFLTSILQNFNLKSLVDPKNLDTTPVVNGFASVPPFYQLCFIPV
Usually AC50 stands for the concentration at which the activity in the assay is half-maximal. As to `C=CCN=C1CC(C)(C)CC(=O)/C1=C(\O)c1ccccc1`, the AC50 entry was “inactive”. Same read-out and setting: the result for `CCCCN(C(=S)Nc1ccccc1)C1CCS(=O)(=O)C1` (centres undefined) reads “inactive”; that for `O=C(O)c1c2ccccc2cc2ccccc12`, “inactive”; that for `Cn1cc([N+](=O)[O-])c(C(=O)Nc2cc(Oc3cccnc3)cc([N+](=O)[O-])c2)n1`, 5.62 µM (active). `COc1ccc(C(=O)N2CC3(CC(c4cccc([N+](=O)[O-])c4)=NO3)C[C@H]2C(=O)NCC(N)=O)cc1` (some centres undefined): the AC50 entry is “inactive”. The same measure, in the same setting: the figure for `O=C(Nn1cc(C(=O)N2CCN(c3ccccc3F)CC2)c2ccccc2c1=O)c1cnccn1` is 4.47 µM (active); for `FC(F)(F)c1nc(N2CCCC2)ncc1-c1nnnn1-c1ccccc1` it is 6.31 µM (active). Same read-out and setting: the result for `COC(=O)[C@@]1(Cc2ccc(F)cc2)[C@@H]2C(=CC(=O)[C@H]2CC(=O)C(=O)N2CCCC2)CN1C(=O)c1ccccc1` reads 10 µM (active); that for `CSC(=N)N`, “inactive”; that for `COC(=O)Nc1ccc2[nH]cc(CCNC(C)=O)c2c1`, “inactive”. Take `CCOC(=O)c1cnn(-c2cc(Oc3ccccc3)ncn2)c1N`: the AC50 entry was “inactive”. Turning to `CC(C)NC(=O)N1CCC2(CC1)CCN(C(=O)c1ccncc1)CC2`, the AC50 result was “inactive”.

On to `COc1ccccc1N1CCN(CCCCN2C(=O)CCC2=O)CC1`, for which the AC50 was 3.98 µM (active).

As for `CCC(=O)NC(=S)Nc1ccc(NC(=O)COc2ccc(Cl)cc2Cl)cc1`, the AC50 entry is “inactive”. Take `O=C1CCCc2ccccc2N1Cc1cccc(Cl)c1`: the half-maximal activity concentration (AC50) was 5.01 µM (active). On the same count and under the same terms, the entry for `Cc1ncc([N+](=O)[O-])n1CC(=O)NCc1ccccc1` is “inactive”. With `Cc1cccc(CNc2ncncc2-c2ccccc2Cl)c1`, the activity, negative = inhibition was 7.19% [at 2.29 µM].

As to `Cc1ccc(C(=O)COC(=O)CNC(=O)C(c2ccccc2)c2ccccc2)cc1[N+](=O)[O-]`, the AC50 entry is “inactive”.

In the case of `Cn1cc(-c2nc3cnc(N4CCOCC4)nc3n(CCC#N)c2=O)c2ccccc21`, the AC50 entry was “inactive”.

For the compound `O=C(c1ccc(Br)cc1)c1cc([N+](=O)[O-])ccc1N1CCCCC1`, the concentration at half-maximal activity (AC50) is 2.51 µM (active).

On to `Cc1ccc(-[n+]2cc(=O)o[nH]2)cc1`, for which the activity, negative = inhibition was 2.87% [at 11.4 µM]. For `CCCCCCCCCCCCC/C=C\[C@@H](O)[C@H](CO)NC(C)=O`, the AC50 is 3.16 µM (active). The same measure, in the same setting: the result for `CC(=O)[C@H]1CC[C@@H]2[C@H]3CC=C4C[C@@H](O)CC[C@]4(C)[C@H]3CC[C@]12C` reads “inactive”. For `O=C1CC(N2CCN(CCc3ccccn3)CC2)C(=O)N1c1ccc(Cl)cc1` (centres undefined), the AC50 result was “inactive”. On the same count and under the same terms, the result for `CCOc1cccc(OCCCNCCCOC)c1` reads “inactive”; that for `O=C(c1cc(C(F)(F)F)cc(C(F)(F)F)c1)N1CCC[C@@]2(CCN(Cc3ccncc3)C2)C1`, 0.0794 µM (active). Same read-out and setting: the result for `N[C@H](C(=O)O)[C@@H]1C[C@@H]1C(=O)O` reads “inactive”; that for `C#CCCCC(=O)Nc1ccccc1`, “inactive”. For the compound `CN(C)c1ncnc2ccc(-c3ccccc3C(F)(F)F)cc12`, the activity, negative = inhibition was -18.7% [at 2.29 µM].

As for `CN1CCC(N(C)C(=O)CCc2nc3ccccc3c(=O)[nH]2)CC1`, the AC50 result was “inactive”. As for `NS(=O)(=O)c1ccc(N=C2C(=O)Nc3ccccc32)cc1`, the activity, negative = inhibition is 0.554% [at 11.4 µM].

With `COc1ccc(Oc2ncc3nc(-c4cccs4)c(=O)n(C)c3n2)cc1`, the half-maximal activity concentration (AC50) was 3.16 µM (active). Still for that read-out and setting: the figure for `CSc1nc(N)nc(-c2cccs2)c1C#N` is 7.08 µM (active). As to `CC1=C(C(=O)OCc2ccccc2)C(c2ccc([N+](=O)[O-])cc2)NC(=O)N1CCCCCC(=O)O` (centres undefined), the AC50 was 15.8 µM (active). For `CC1=C(C(=O)O)N2C(=O)C(NC(=O)c3ccn(C)n3)C2SC1` (centres undefined), the AC50 result was “inactive”. `CCOC(=O)C1=C(C)N=C2SC(C(=O)OC)=CC(=O)N2C1c1ccc(F)cc1` (centres undefined): the AC50 was 7.08 µM (active). On the same count and under the same terms, the result for `CCN(CC)CCC[C@H](C)Nc1c2ccc(Cl)cc2nc2ccc(OC)cc12` reads “inactive”; that for `COc1cc2c(cc1OC)[C@H](c1ccccc1)CN(C)CC2`, “inactive”.

As to `Cc1cccc(OCCCC(=O)Nc2ccc(N3CCCCC3)cc2)c1`, the AC50 result was “inactive”. On the same count and under the same terms, the figure for `CCOc1ccc(NC(=S)N(Cc2ccc(N(C)C)cc2)Cc2ccco2)cc1` is 1 µM (active). Turning to `O=C(c1ccccc1)c1c[nH]c(C(=O)NCCCN2CCOCC2)c1`, the AC50 result was “inactive”. The same measure, in the same setting: the entry for `CCOC(=O)C(NC(C)=O)C(=O)O` (centres undefined) is “inactive”; for `COc1ccccc1NC(=O)[C@H](COCc1ccccc1)NC(=O)OC(C)(C)C` it is 7.94 µM (active). Still for that read-out and setting: the entry for `COc1ccc(C(CNC(=O)c2cc(=O)[nH]c3ccccc23)N2CCCC2)cc1` (centres undefined) is “inactive”.

Take `O=C(c1ccncc1)N1CCC2(CC1)CCN(c1ccccn1)CC2`: the AC50 is 10 µM (active). Same read-out and setting: the result for `C=CCOc1cccc(/C=N/NC(=O)C(=O)NCc2ccco2)c1` reads “inactive”; that for `CCOC(=O)CSc1nnc(CNC(=O)c2ccc(OC)cc2)n1C1CCCCC1`, “inactive”. Still for that read-out and setting: the figure for `Cc1c(/N=C/c2ccco2)n(Cc2ccccc2)c2ccccc12` is 14.1 µM (active); for `N/C(=N\OC(=O)c1cc(-c2ccccc2)nc2ccccc12)c1ccc(Cl)cc1` it is 3.98 µM (active). Take `CC(C)=CCc1c2c(c3occ(-c4ccc(O)c(O)c4)c(=O)c3c1O)C=CC(C)(C)O2`: the AC50 was 3.16 µM (active). As to `Cc1cccc(CNc2nc(-c3ccccc3CN(C)C)nc3ccccc23)c1`, the activity, negative = inhibition was -1.33% [at 2.29 µM]. In the case of `CC1CCCC(NC(=O)C2CCN(S(=O)(=O)N3CCOCC3)CC2)C1C` (centres undefined), the AC50 result is “inactive”. With `CCN(c1ccccc1)c1cc(NC)[n+](C)c(C)n1`, the AC50 entry is “inactive”.

Turning to `CNc1ccnc(-c2ccccc2OC)n1`, the activity, negative = inhibition is -17.5% [at 2.29 µM].

Consider `CSC1=N/C(=C\c2ccc(C)cc2)C(=O)S1`, for which the half-maximal activity concentration (AC50) was 22.4 µM (active). For `C[C@@H]1C[C@@H]2[C@H]3CCC4=CC(=O)C=C[C@]4(C)[C@]3(Cl)[C@@H](O)C[C@@]2(C)[C@@]1(O)C(=O)CO`, the AC50 entry was “inactive”.

For `CCOC(=O)c1cnc(-c2ccccc2)nc1Oc1ccc(Cl)cc1`, the AC50 entry is “inactive”.

Regarding `CCNc1ncc2nc(C)c(=O)n(CCc3ccccc3)c2n1`, the AC50 result is “inactive”. Still for that read-out and setting: the result for `CC(=O)NNC(=O)N1Cc2ccccc2Oc2ccc(Cl)cc21` reads “inactive”; that for `Cn1c(CNC(=O)Nc2ccccc2)nnc1SCc1ccccc1`, 8.91 µM (active). Same read-out and setting: the result for `O=C(Nc1ccccc1)N1CCCC2(CCN(C(=O)c3cnccn3)CC2)C1` reads “inactive”; that for `Cc1nn(C)c(C(=O)NNC(=S)Nc2ccc(Cl)cc2)c1[N+](=O)[O-]`, 6.31 µM (active); that for `COc1ccc(-n2cccc2C=O)cc1OC`, “inactive”. Regarding `CN1CC(c2ccccc2)C2(COc3ccccc3C2=O)C12C(=O)Nc1ccccc12` (centres undefined), the AC50 is 3.98 µM (active). Turning to `CC(=O)N(C)c1nnc(-c2cnccn2)s1`, the AC50 result was “inactive”. Still for that read-out and setting: the figure for `CCOc1cc(/C=C2/SC(=O)N(CC(=O)N3CCc4ccccc4C3)C2=O)ccc1OCC(=O)O` is 12.6 µM (active).

With `CN(Cc1ccco1)c1cc(-c2cccc(NS(C)(=O)=O)c2)ncn1`, the activity, negative = inhibition is -0.0487% [at 2.29 µM].

Consider `CCn1c(C)nc2cc(S(=O)(=O)C(F)F)ccc21`, for which the AC50 entry is “inactive”. For the compound `O=C(O)[C@H]1CCCC[C@@H]1C(=O)Nc1nc2ccccc2[nH]1`, the activity, negative = inhibition is 2.98% [at 11.4 µM]. As for `C[C@@H](CN1CCC(Cc2ccccc2)CC1)[C@H](O)c1ccc(O)cc1`, the AC50 entry was “inactive”.

In the case of `O=C(CCc1nc(-c2ccccc2)c(-c2ccccc2)o1)OCc1ccc(Cl)cc1`, the half-maximal activity concentration (AC50) is 22.4 µM (active). Turning to `O=C1C=C[C@@H](O)[C@H]2[C@@H]3C(=O)N(c4cccc(Oc5ccccc5)c4)C(=O)[C@@H]3CC[C@H]12`, the activity, negative = inhibition is -24.8% [at 11.4 µM].

Take `O=C(O)c1cc(=O)c2c(OCC(O)COc3cccc4oc(C(=O)O)cc(=O)c34)cccc2o1`: the activity, negative = inhibition was 10.9% [at 25.6 µM]. For the compound `COc1ccc(-c2cc(C(F)(F)F)n3nc(C(=O)N4CCCCC4)cc3n2)cc1`, the AC50 was 25.1 µM (active). Still for that read-out and setting: the result for `Cc1nn(C(=O)c2cccnc2)c(C)c1Sc1ccc(Br)cc1` reads 10 µM (active); that for `COC(=O)CNC(=O)C(C)NC(=O)CNC(=O)OCc1ccccc1` (stereo not drawn) (Cbz-Gly-[ξA]-Gly-OMe), “inactive”; that for `CC(C)NC[C@H](O)c1ccc(NS(C)(=O)=O)cc1`, “inactive”.

In the case of `CN(C)C(=O)c1ccc(-c2ccc3ncnc(N4CCOCC4)c3c2)cc1`, the activity, negative = inhibition is 20.2% [at 2.29 µM]. In the case of `CN(C)c1ccc(-c2ccc3ncnc(NCc4ccccc4)c3c2)cc1`, the activity, negative = inhibition was -24.6% [at 2.29 µM]. As to `FC(F)(F)c1nc2ccccc2nc1N/N=C/c1ccc(Cl)cc1`, the AC50 entry is “inactive”. On to `c1cncc(-c2ccc3ncnc(NC4CCNCC4)c3c2)c1`, for which the activity, negative = inhibition is 12.8% [at 2.29 µM].

In the case of `CC1(C)OCC([C@H](O)C2=CCCCC2=O)CO1`, the activity, negative = inhibition is 2.86% [at 11.4 µM]. Take `CCN1CCC[C@@H](OC(=O)C(c2ccccc2)c2ccccc2)C1`: the AC50 result is “inactive”. Regarding `Nc1nc2c(ncn2COCCO)c(=O)[nH]1`, the AC50 result was “inactive”. `CCCCN(C)S(=O)(=O)c1ccc(C(=O)Nc2nnc(CSC)o2)cc1`: the AC50 was 0.794 µM (active). In the case of `COc1ccc(-c2nc(-c3cccc(C)c3)nc(N3CCN(C)CC3)c2C#N)cc1`, the half-maximal activity concentration (AC50) is 7.94 µM (active). As for `C#C[C@]1(O)CC[C@@H]2[C@H]3CCC4=CCCC[C@@H]4[C@@H]3CC[C@@]21C`, the AC50 was 10 µM (active). Take `Nc1ncnc2c([C@@H]3O[C@@H](CO)[C@H](O)[C@@H]3O)nsc12`: the activity, negative = inhibition is -6.07% [at 11.4 µM].

As for `Cc1ccc2c(c1)N(CCC(=O)NCc1cccnc1)C(=O)CO2`, the AC50 is 14.1 µM (active). On to `Cc1ccc(/C=C/C2=Cc3c(sc(NC(=O)CSc4n[nH]c(N)n4)c3C#N)C(C)(C)C2)o1`, for which the concentration at half-maximal activity (AC50) is 2.82 µM (active). On the same count and under the same terms, the result for `CC(=O)Nc1ccc(S(=O)(=O)NC2(C(F)(F)F)NC(=O)N(c3ccc(Cl)cc3)C2=O)cc1` (centres undefined) reads 10 µM (active). Same read-out and setting: the entry for `CC(Cc1ccccc1)N/C=C1\CC(=O)NC1=O` (centres undefined) is “inactive”; for `COc1cccc(Nc2ncc3nc(-c4cccs4)c(=O)n(-c4ccccc4)c3n2)c1` it is “inactive”.

For the compound `CCNc1ncc2nc(-c3ccc(F)cc3)c(=O)n(C[C@H]3CCCO3)c2n1`, the AC50 entry is “inactive”. Same read-out and setting: the result for `COc1ccc2cc3cc(C(=O)NCCCN4CCOCC4)oc3nc2c1` reads “inactive”; that for `CC1(c2ccccc2)NC(=O)N(CC(=O)NCCC2=CCCCC2)C1=O` (centres undefined), 25.1 µM (active). For the compound `C/C(=N\NC(N)=S)c1ccc[nH]1`, the activity, negative = inhibition was -7.98% [at 11.4 µM]. As for `CC(C)(C)COS(=O)OCC(C)(C)C`, the activity, negative = inhibition is -7.38% [at 11.4 µM]. Regarding `C=C1C(=O)O[C@@H]2[C@@H]1CC/C(C)=C\CC[C@@]1(C)O[C@H]21`, the AC50 result is “inactive”.
